M1 PAM – potentiates human M1 receptor response to acetylcholine. P11229. CHO-K1 hM1, Fluo-8 calcium fluorescence, ACh EC20; 0% = ACh EC20, 100% = maximal ACh. activation, % at 3 µM. 360,000 compounds, 0.088% hits; in the data active = activation above about 19%, passing the limit was not always enough
Target sequence (P11229 whole entry, looked up): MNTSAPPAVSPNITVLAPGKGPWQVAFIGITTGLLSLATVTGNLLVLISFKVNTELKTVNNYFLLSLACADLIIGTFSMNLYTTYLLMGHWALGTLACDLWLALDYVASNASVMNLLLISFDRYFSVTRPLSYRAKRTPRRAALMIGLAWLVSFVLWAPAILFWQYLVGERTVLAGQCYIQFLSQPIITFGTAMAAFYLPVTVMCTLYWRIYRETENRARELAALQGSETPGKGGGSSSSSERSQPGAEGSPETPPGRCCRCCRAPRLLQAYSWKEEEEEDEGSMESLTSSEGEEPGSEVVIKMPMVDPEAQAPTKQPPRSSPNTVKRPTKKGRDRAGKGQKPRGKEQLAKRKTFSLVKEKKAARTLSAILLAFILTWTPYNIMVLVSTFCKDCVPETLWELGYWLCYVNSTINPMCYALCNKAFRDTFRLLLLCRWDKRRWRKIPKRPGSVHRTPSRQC
M1 PAM parental – M1 PAM counterscreen hit in parental CHO-K1 cells. ATP EC20, Fluo-8 calcium fluorescence; 0% at ATP EC20, 100% at ATP max. activation, % at 3 µM. 360,000 compounds, 0.02% hits;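 active = activation above the run cutoff, the mean activation of all test compounds plus 3 SD, cut at about 40% in these data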;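 note: peak over basal fluorescence ratio in a 140 s read after ATP addition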
M1 ag parental – nonselective activator or artifact in parental CHO-K1 cells | Fluo-8 calcium fluorescence; scaled to maximal ATP response, vehicle zero | activation, % at 3 µM | 360,000 compounds, 0.48% hits; in the data active = activation above about 15%;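 note: untransfected CHO-K1 host cells lacking M1 receptor as counterscreen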
CHRM1 agonist – activates human CHRM1 receptor; P11229; CHO-K1 hM1, Fluo-8 calcium fluorescence, agonist mode; 0% DMSO, 100% acetylcholine EC100; activation, % at 3 µM; 360,000 compounds, 0.33% hits; AID 588814;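 active = activation above the run's mean compound activation plus 3 SD, cut at about 16% in these data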;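 note: peak over basal fluorescence ratio within a 140 s kinetic read after compound addition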
M1 antag – human CHRM1 antagonism; 360,000 compounds, 1.3% hits; CHO-K1 hM1, Fluo-8 calcium fluorescence, ACh EC80 antagonist; AID 588852; inhibition, % at 3 µM;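 active = percent inhibition above its own plate's cutoff, namely the mean of that plate's compound wells plus 3 SD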;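 note: peak over basal fluorescence ratio during 140 s after agonist addition; 0% = ACh EC80 plus DMSO and 100% = DMSO alone without agonist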
CHO-K1 Ca antag – counter-screen for M1 antagonists: effect in parental CHO-K1 cells. ATP-induced calcium, Fluo-8 fluorescence. inhibition, % at 3 µM. 360,000 compounds, 0.6% hits;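 active = inhibition above a per-plate cutoff, the plate's mean sample inhibition plus 3 SD, cut at about 24% in these data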;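 note: 0% = DMSO plus EC80 ATP and 100% = DMSO alone without ATP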
* = called active by the depositor. Only some compounds are listed: those with a hit (about 2.3% of all), similar ones and a draw of the others.

SMILES	M1 PAM	M1 PAM parental	M1 ag parental	CHRM1 agonist	M1 antag	CHO-K1 Ca antag
CCCCn1c(N)c(N(CCOC)C(=O)c2cc(S(=O)(=O)N3CCOCC3)ccc2Cl)c(=O)[nH]c1=O	11.3	3.3	0.7	-3.7	-4.6	-9.0
O=C(Nc1ccc(Cl)c(Cl)c1)Nc1ccon1	-14.9	-19.6	10.6	4.2	23.9*	19.9
O=C(NCc1cc(Cl)cc(Cl)c1)c1csc(COCCO)n1	0.4	-11.2	1.1	-3.8	-2.4	3.6
CCC(c1nnnn1C1CCCC1)N1CCN(C/C=C/c2ccccc2)CC1 (stereo not drawn)	-4.4	14.1	6.4	-3.4	-20.5	-9.8
O=C1c2ccccc2-c2onc3ccc(NCc4ccco4)c1c23	-13.3	-9.5	18.6*	36.4*	43.6*	44.6*
Cc1cccc(NC(=O)c2cc(-c3ccc(C)s3)nc3ccccc23)n1	-12.0	6.4	3.7	-2.1	23.1*	12.7
Cc1ccccc1NC(=O)Cc1nc(COC(=O)c2ccc(S(C)(=O)=O)c([N+](=O)[O-])c2)cs1	-25.7	-10.1	3.5	-4.7	33.9*	5.0
Cn1c(=O)[nH]c(=O)c2c1nc(SCC(=O)O)n2CCc1ccccc1	12.3	-1.3	-0.3	0.2	-17.8	4.6
Cc1cccc(CCN2C(Nc3ccccc3)=NC[C@@H]2CC(C)C)c1	-36.4	-22.4	64.3*	52.9*	57.1*	37.0*
COCCC(=O)N1CCC(Oc2ccc(C(=O)N3CCC(N(C)C)C3)cc2)CC1 (stereo not drawn)	7.2	8.1	0.5	-2.6	-9.2	-22.2
CCN(c1ccccc1)S(=O)(=O)c1cc(C(=O)Nc2ccc(F)c(F)c2)ccc1F	-20.6	-0.2	13.4	-0.3	32.6*	20.3
COC(=O)Cc1ccc(OC2(C)CCN(Cc3ccccc3OC(F)F)C2)cc1 (stereo not drawn)	-22.0	0.5	0.2	-9.1	55.2*	18.8
Cc1ccc(OC(C)C(=O)Nc2ccc(S(=O)(=O)N3CCOCC3)cc2)cc1 (stereo not drawn)	5.3	26.3	11.5	22.0*	1.4	-9.7
CCN(c1ccc(NC(=O)COC(=O)C(C)N=C2NS(=O)(=O)c3ccccc32)cc1)C(C)C (stereo not drawn)	0.5	-17.0	0.2	-6.4	1.1	-3.3
Cc1ccc(C(=O)N(Cc2ccccc2)C(C)(C)C)cc1C	-25.7	3.6	-0.5	-7.0	51.4*	10.2
Cc1cccc(N(CC(=O)N2CCN(C)CC2)S(=O)(=O)c2ccccc2)c1	-3.7	9.6	0.4	-13.7	6.8	0.6
FC(F)(F)c1ccccc1Cc1c(C2CCCCC2)nc2c3ccccc3ccn12	-1.4	-12.7	-0.7	2.2	10.9	12.2
O=C1c2cccc3c([N+](=O)[O-])ccc(c23)C(=O)N1c1nccs1	-13.7	-7.6	-0.3	-7.0	24.0*	21.1
O=C(NCCN1CCN(c2ccccc2)CC1)Nc1ccc(Cl)cc1	1.8	3.2	15.7*	-0.9	-3.3	-17.4
CCOc1ccc(CN2CCC(Cc3ccccc3)CC2)cc1	-28.8	-10.7	1.1	-8.4	58.5*	2.3
CC1(c2ccccc2)NC(=O)N(CC(=O)NCc2ccc3c(c2)OCO3)C1=O (stereo not drawn)	7.8	7.0	0.6	-4.3	-4.5	-7.5
O=C(NCc1ccccc1)C(c1ccccc1)N(C(=O)c1csnn1)C1CCCC1 (stereo not drawn)	9.8	3.2	2.5	-3.3	-12.6	-11.8
C=CCNc1nc2c(c(=O)n(C)c(=O)n2C)n1CCCCCC	-0.7	2.4	1.7	-2.9	16.3	12.2
O=C(CN1CCCCCC1)N1c2ccccc2C=Cc2ccccc21	-25.5	25.0	1.1	-6.9	97.7*	-3.2
OC(CNCCc1ccc(C(F)(F)F)cc1)COc1cccc2ccccc12 (stereo not drawn)	6.2	21.8	3.0	-2.3	3.7	-1.6
SMILES	M1 PAM	M1 PAM parental	M1 ag parental	CHRM1 agonist	M1 antag	CHO-K1 Ca antag
CCCN(C1CCS(=O)(=O)C1)S(=O)(=O)c1cc(OC)ccc1OC (stereo not drawn)	14.9	6.8	0.5	-0.4	-2.6	-13.5
Oc1ccc(C[C@@H]2CNCCN2CCc2cc(C(F)(F)F)cc(C(F)(F)F)c2)cc1	25.2*	6.9	2.2	-1.1	-6.0	-6.3
COc1ccccc1N1CCN(C2CCCN(C(=O)c3ccccn3)C2)CC1 (stereo not drawn)	2.8	31.0	1.4	-3.4	4.3	-15.8
Cn1c(CN2CCN(c3cccc(Cl)c3)CC2)nc2ccccc21	-14.8	-3.4	0.5	-6.5	26.1*	0.9
O=C(Nn1c(C2CCCCC2)nc2ccccc2c1=O)c1ccc([N+](=O)[O-])cc1	10.6	-14.5	-0.2	-2.9	-3.4	24.4*
O=C1CCCc2[nH]nc(-c3cccnc3)c21	-4.6	-8.7	-0.3	-4.6	7.2	26.0*
O=C(NCCNC(=O)Nc1ccc(Cl)cc1)Nc1ccc(Cl)cc1	-2.4	-19.5	-0.5	0.2	4.2	0.5
C1C2CC3C1C3C2=NN=C1C2CC3C(C2)C13	7.9	17.1	0.3	-0.2	-25.1	-12.2
CCOC(=O)C1CCN(S(=O)(=O)c2cn(C)c(=O)n(C)c2=O)CC1	-22.1	20.8	1.0	-10.1	32.1*	-8.0
CCN(CCO)C(=O)C(c1ccccc1)c1ccccc1	10.3	12.8	-0.1	-2.6	-1.6	-5.4
Cc1ccc(S(=O)(=O)N2[C@@H](c3cccc(Cl)c3)C(C(=O)O)=CC[C@H]2c2cccs2)cc1	3.1	7.8	0.4	-8.1	1.6	-1.7
COc1ccc(-c2cn(-c3ccc(SC(F)F)cc3)c3[n+]2CCC3)cc1OC	-8.8	15.2	0.2	-10.4	1.9	-3.8
CNC(=O)C(=O)NCC1OCCN1S(=O)(=O)c1ccc(C)cc1 (stereo not drawn)	-5.2	-23.6	-0.5	-1.6	14.6	3.6
CCN1CCN(c2ccc(S(=O)(=O)N3CCCCC3)cc2NC(=O)Cc2ccc(Cl)c(Cl)c2)CC1	-6.5	0.5	18.0*	11.5	14.5	28.7*
CCOC(=O)C1CCN(C(=O)CCNS(=O)(=O)c2ccc3c(c2)CCN3C(=O)CC)CC1	1.2	-17.4	-0.1	-2.2	0.9	58.1*
O=C(Cc1ccc(S(=O)(=O)N2CCOCC2)s1)N1CCN(c2cccc(C(F)(F)F)c2)CC1	-12.3	-4.8	17.7*	2.0	38.3*	19.4
C[C@H](CO)N1C[C@H](C)[C@H](CN(C)C(=O)c2ccccc2F)Oc2ncc(Br)cc2C1=O	6.4	7.2	-0.2	-2.4	-16.5	-4.8
c1ccc(-c2ccc(CN3CCN(c4ncccn4)CC3)cc2)cc1	-14.5	-7.6	-0.2	-5.8	14.6	24.7*
CCC(C)c1ccc(NC(=O)C2=CC=CN3CCS(=O)(=O)N=C23)cc1 (stereo not drawn)	6.6	-8.0	0.8	0.2	-9.1	-0.7
CCc1nc2ccc(C(=O)NCCCN3CCCC3=O)cn2c1N(C)Cc1ccc(OC)cc1	-3.0	18.5	1.9	-7.4	0.3	-4.0
